Source: PubChem BioAssay
“And” between values parts separate entries of the source, which are not always exact repeats. Identical values can stand only once. Where a structure was tested more than once in an assay, its records may differ in their call. The source made the active and inactive calls. The rule behind the calls is not given here.

Legend:
[1] = liver-stage malaria parasite load reduction – cell-based, known kinase inhibitor set, luminescence, hepatoma host viability (AID 624392); conditions: Plasmodium liver stage in hepatoma cells, luciferase luminescence, concentration not given here; liver cell % of control: measured here: host liver cell viability; parasite % of control: stronger effect = lower value;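 note: infected cells incubated roughly two days before readout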
[2] = altered dexamethasone sensitivity, NF-kB reporter, cell-based, luciferase, IL-1B stimulus (AID 624486); conditions: IL-1B + dexamethasone, luminescence; percent of negative control (+Dex): actives lie on both sides, concentration not given here; z-score: measured here: IL-1B alone, no Dex;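 for percent of negative control (+Dex): 100% = mean signal of vehicle control wells on the plate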
[3] = molecular target: Cellular tumor antigen p53 (Homo sapiens) (UniProt P04637); assay: GFP-p53 level modulators in HPV16+ cells – imaging, known kinase inhibitor set, EGFP/DsRed ratio (AID 1053116); conditions: GFP-p53 stability, stronger effect = higher value; EGFP object count: measured here: GFP-p53 positive objects count;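 note: cells exposed to compounds for 24 h at 37 °C before reading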
[4] = inducers of IRF3 signaling, differentiated THP-1 – cell-based, PMA-stimulated THP-1, luminescence (AID 1053176); conditions: PMA-differentiated THP-1, IRF3 reporter luminescence; stronger effect = higher value

Chain of Cellular tumor antigen p53 (Homo sapiens) (P04637 whole entry, looked up): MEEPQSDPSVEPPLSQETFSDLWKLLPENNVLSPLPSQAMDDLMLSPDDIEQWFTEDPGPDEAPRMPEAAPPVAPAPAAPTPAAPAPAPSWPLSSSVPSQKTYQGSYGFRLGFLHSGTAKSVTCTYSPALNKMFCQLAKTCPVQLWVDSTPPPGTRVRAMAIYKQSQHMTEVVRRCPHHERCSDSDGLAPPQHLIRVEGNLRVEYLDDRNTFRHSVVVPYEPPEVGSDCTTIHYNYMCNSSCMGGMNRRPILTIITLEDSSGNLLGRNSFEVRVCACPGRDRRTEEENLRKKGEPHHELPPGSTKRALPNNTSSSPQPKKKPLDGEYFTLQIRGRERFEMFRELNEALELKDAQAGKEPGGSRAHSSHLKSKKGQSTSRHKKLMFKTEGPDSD

| Structure (SMILES) | liver cell % of control [1] | parasite % of control [1] | percent of negative control (+Dex) [2] | z-score [2] | EGFP object count [3] | EGFP/DsRed ratio [3] | fraction signal [4] |
| --- | --- | --- | --- | --- | --- | --- | --- |
| Cc1ccccc1C1=C(c2cn(C)c3ccccc23)C(=O)NC1=O | 136% | 37% (inactive) | 96% (inactive) | -1.4 | 22 | 0.4 (inactive) | 0.0035 (inactive) |
| CC(C)(O)Cn1c(=O)c(Oc2ccc(F)cc2F)cc2cnc(NC3CCOCC3)nc21 | 105% | 58.9% (inactive) | 86% (inactive) | -0.37 | 4 | 0.0773 (inactive) | -0.0135 (inactive) |
| Cn1cc(C2=C(c3c4n(c5ccccc35)CCN(C(N)=S)C4)C(=O)NC2=O)c2ccccc21 | 94.5% | 22.4% (inactive) | 110% (inactive) | -0.965 | 36.5 | 0.211 (inactive) | -0.007 (inactive) |
| Fc1ccc(-c2c(-c3ccncc3)[nH]c3cccnc23)cc1 | 141% | 1.58% (active) | 95% (inactive) | 0.075 | 6 | 0.15 (inactive) | -0.0095 (inactive) |
| CC(C)Nc1ncc2cc(Oc3ccc(F)cc3F)c(=O)n(C)c2n1 | 99.2% | 50.9% (inactive) | 95.5% (inactive) | -0.005 | 1 | 0.00675 (inactive) | -0.0005 (inactive) |
| Cn1c(=O)c(Oc2ccc(F)cc2F)cc2cnc(NCC(C)(C)O)nc21 | 102% | 62.1% (inactive) | 101% (inactive) | -0.01 | 4 | 0.146 (inactive) | -0.001 (inactive) |
| Cn1cc(C2=C(c3cccc(OCC(O)CO)c3)C(=O)NC2=O)c2ccccc21 (stereo not given) | 160% and 129% | 22.3% (inactive) and 22.7% (inactive) | 136% (active) and 100% (inactive) | -1.71 and 0.045 | 7 and 9.5 | 0.14 (inactive) and 0.372 (inactive) | 0.0035 (inactive) and -0.0025 (inactive) |
| Cc1[nH]nc2c1N=C(c1ccccc1F)c1cc(C#N)ccc1N2 | 96.8% | 68.4% (inactive) | 157% (active) | 0.015 | 99.5 | 0.814 (active) | 0.0055 (inactive) |
| Cn1cc(C2=C(Oc3ccccc3)C(=O)NC2=O)c2ccccc21 | 109% | 43% (inactive) | 102% (inactive) | 0.18 | 41 | 0.339 (inactive) | -0.0005 (inactive) |
| Cn1cc(C2=C(c3cn(C)c4ccc(Cl)cc34)C(=O)NC2=O)c2ccccc21 | 77% | 33.5% (inactive) | 114% (inactive) | -1.06 | 156 | 0.929 (active) | -0.0075 (inactive) |
| Cn1cc(C2=C(c3cn(C)c4cc(C(=O)O)ccc34)C(=O)NC2=O)c2ccccc21 | 145% | 38.3% (inactive) | 99% (inactive) | 0.65 | 2.5 | 0.485 (inactive) | 0.0035 (inactive) |
| CC(=O)Nc1ccc2c(c1)C(c1ccccc1Cl)=Nc1c(n[nH]c1C)N2 | 93.6% | 30.4% (inactive) | 95% (inactive) | -0.58 | 28.5 | 0.33 (inactive) | -0.003 (inactive) |
| Cc1ccccc1-n1ncc(C(=O)c2ccccc2)c1N | 104% | 52.3% (inactive) | 120% (inactive) | 1.31 | 5 | 0.225 (inactive) | -0.0005 (inactive) |
| Cn1c(=O)c(Oc2ccccc2F)cc2cnc(NC3CCOCC3)nc21 | 116% | 49.5% (inactive) | 107% (inactive) | 0.09 | 7 | 0.313 (inactive) | 0.001 (inactive) |
| Cn1cc(C2=C(c3c4n(c5ccccc35)CCC(CN)CC4)C(=O)NC2=O)c2ccccc21 (stereo not given) | 127% | 42.3% (inactive) | 94% (inactive) | -0.165 | 30.5 | 0.0801 (inactive) | -0.003 (inactive) |
| O=C1NC(=NCCc2ccccc2F)SC1=Cc1ccc2ncccc2c1 | 108% | 44.4% (inactive) | 99% (inactive) | 0.18 | 12.5 | 0.349 (inactive) | -0.0025 (inactive) |
| CSc1c(C2=C(c3cn(C)c4ccccc34)C(=O)NC2=O)c2ccccc2n1C | 96.3% | 78.1% (inactive) | 110% (inactive) | 0.45 | 21 | 0.217 (inactive) | 0.0015 (inactive) |
| Nc1c(C(=O)c2cccc(-c3ccc[n+]([O-])c3)c2)cnn1-c1ccc(F)cc1F | 105% | 45.9% (inactive) | 101% (inactive) | 0.065 | 3.5 | 0.063 (inactive) | -0.0155 (inactive) |
| COc1ccc(C2=C(c3cn(C)c4ccccc34)C(=O)NC2=O)cc1OC | 215% | 12.7% (inactive) | 100% (inactive) | -0.425 | 13 | 0.28 (inactive) | -0.003 (inactive) |
| Cc1ccc2c(c1)c(C1=C(c3cn(C)c4ccccc34)C(=O)NC1=O)cn2C | 83% | 41.7% (inactive) | 102% (inactive) | -1.36 | 174 | 0.907 (active) | -0.003 (inactive) |
